# In PubChem BioAssay (NCI):
# About 79,000 compounds went through this panel and 15% of them were active in at least one assay; those are over-represented in the sample as a whole. Values without a mark were called inactive. Calls of active or inactive are those of the source. No stated cut-off is given here; in the data, active means growth inhibition above about 70%; inactive means the rest.
# How the values were obtained:
# [1] = NCI Yeast Anticancer Drug Screen. Data for the rad52 strain (AID 147);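 further: 0% = growth of vehicle-treated control cultures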; conditions: S. cerevisiae rad52 mutant growth inhibition, hits give high values
# Summary of the method: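 DNA repair-defective yeast; compound exposure; growth scored against vehicle controls.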
# [2] = NCI Yeast Anticancer Drug Screen. Data for the wt1 strain (AID 149);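 further: 0% = growth of vehicle-treated wt1 cultures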; conditions: S. cerevisiae wt1 strain (SPY 50644) growth inhibition, hits give high values
# Summary of the method: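 Vehicle-normalised growth inhibition; strain wt1; compound exposure.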
# [3] = NCI Yeast Anticancer Drug Screen. Data for the rad50EPP+ strain (AID 151);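 further: 0% = growth of vehicle-treated control cultures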; conditions: S. cerevisiae rad50 mutant strain, hits give high values
# Summary of the method: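 rad50EPP+ yeast treated with test compounds. Readout: growth vs vehicle control.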
# [4] = NCI Yeast Anticancer Drug Screen. Data for the rad50 strain (AID 155);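 further: 0% = growth of vehicle-only cultures of the same strain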; conditions: S. cerevisiae rad50 strain growth inhibition, hits give high values
# Summary of the method: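 A DNA repair-deficient yeast mutant serves as the test organism; compound-induced growth inhibition is calculated against vehicle-treated cells.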
# [5] = NCI Yeast Anticancer Drug Screen. Data for the mec2-1 strain (AID 157); conditions: S. cerevisiae mec2-1 strain, hits give high values
# Summary of the method: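 Growth inhibition is read against vehicle-treated controls after compound exposure of the mec2-1 yeast strain, which is defective in DNA damage repair or cell cycle control.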
# [6] = NCI Yeast Anticancer Drug Screen. Data for the rad14 strain (AID 159);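 further: 0% = growth of vehicle-treated control cultures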; conditions: S. cerevisiae rad14 strain growth inhibition, hits give high values
# Summary of the method: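 Vehicle-treated cultures served as the baseline for growth inhibition of a DNA repair-mutant yeast strain exposed to each compound.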
# [7] = NCI Yeast Anticancer Drug Screen. Data for the sgs1 mgt1 strain (AID 161);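 further: 0% = growth of cultures given vehicle only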; conditions: S. cerevisiae sgs1 mgt1 strain, hits give high values
# Summary of the method: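 Compounds are added to genetically altered yeast, and growth is compared with cultures given vehicle alone to give percent inhibition.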
# [8] = NCI Yeast Anticancer Drug Screen. Data for the CLN2oe strain (AID 163);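 further: 0% = growth of vehicle-only control cultures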; conditions: S. cerevisiae CLN2oe strain, hits give high values
# Summary of the method: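 Compound-treated yeast; growth vs vehicle ctrl = % inhibition. Genetically altered strain (cell-cycle control).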
# [9] = NCI Yeast Anticancer Drug Screen. Data for the cln2 rad14 strain (AID 165);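 further: 0% = growth equal to vehicle treated cultures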; conditions: S. cerevisiae cln2 rad14 strain, hits give high values
# Summary of the method: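 Growth inhibition, relative to vehicle-treated controls, is the read-out. The test organism is a yeast strain with defined genetic alterations, cln2 rad14.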
# [10] = NCI Yeast Anticancer Drug Screen. Data for the bub3 strain (AID 167); conditions: S. cerevisiae bub3 mutant strain, hits give high values
# Summary of the method: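 Inhibition values come from growth of compound-treated mutant yeast normalised to vehicle-treated controls.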
# [11] = NCI Yeast Anticancer Drug Screen. Data for the wt2 strain (AID 169);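 further: 0% = growth of vehicle-treated yeast cultures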; conditions: S. cerevisiae wt2 strain growth inhibition, hits give high values
# Summary of the method: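 Compound exposure of yeast; growth compared with vehicle controls; inhibition reported.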
# [12] = NCI Yeast Anticancer Drug Screen. Data for the mlh1 strain (AID 171);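 further: 0% = growth of vehicle-treated control cultures of the same strain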; conditions: S. cerevisiae mlh1 strain growth inhibition, hits give high values
# Summary of the method: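 Compounds are applied to a genetically altered yeast strain, and its growth is compared with that of vehicle-treated cultures to give percent inhibition.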
# [13] = NCI Yeast Anticancer Drug Screen. Data for the sgs1 strain (AID 173);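 further: 0% = growth of vehicle-only control cultures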; conditions: S. cerevisiae sgs1 mutant, hits give high values
# Summary of the method: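 Compounds applied to genetically altered yeast; growth compared with vehicle-treated cultures to give % inhibition.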
# [14] = NCI Yeast Anticancer Drug Screen. Data for the mlh1 rad18 strain (AID 175); conditions: S. cerevisiae mlh1 rad18 strain growth inhibition, hits give high values
# Summary of the method: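 Cells of a genetically altered yeast strain, deficient in DNA damage repair, were treated with compound. Their growth was then compared with that of vehicle-treated cultures to give inhibition.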
# [15] = NCI Yeast Anticancer Drug Screen. Data for the rad18 strain (AID 177); conditions: S. cerevisiae rad18 mutant growth inhibition, hits give high values
# Summary of the method: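 Compounds are applied to a repair-deficient yeast strain, and growth is compared with that of vehicle-treated cultures to give percent inhibition.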
# [16] = at 5.0 µM (retest, dose inferred, filed as 0.5)
# [17] = at 50.0 µM (retest, dose inferred, filed as 5.0)
smiles,measurement,setting,value
Cc1ccccc1NC(=O)Cc1csc(N/N=C2\NC(=O)/C(=C/c3cccc([N+](=O)[O-])c3)S2)n1,growth inhibition,[1]; at 1.2 µM,2%
same,growth inhibition,[1]; at 3.7 µM,5%
same,growth inhibition,[1]; at 11.0 µM,13%
same,growth inhibition,[1]; at 33.0 µM,24%
same,growth inhibition,[1]; at 100.0 µM,49%
same,growth inhibition,[2]; at 1.2 µM,3%
same,growth inhibition,[2]; at 3.7 µM,6%
same,growth inhibition,[2]; at 11.0 µM,4%
same,growth inhibition,[2]; at 33.0 µM,11%
same,growth inhibition,[2]; at 100.0 µM,26%
same,growth inhibition,[3]; at 1.2 µM,4%
same,growth inhibition,[3]; at 3.7 µM,9%
same,growth inhibition,[3]; at 11.0 µM,15%
same,growth inhibition,[3]; at 33.0 µM,39%
same,growth inhibition,[3]; at 100.0 µM,51%
same,growth inhibition,[4]; at 1.2 µM,-4%
same,growth inhibition,[4]; at 3.7 µM,-11%
same,growth inhibition,[4]; [16],8%
same,growth inhibition,[4]; at 11.0 µM,-6%
same,growth inhibition,[4]; at 33.0 µM,24%
same,growth inhibition,[4]; [17],10%
same,growth inhibition,[4]; at 50.0 µM,64.1%
same,growth inhibition,[4]; at 100.0 µM,50%
same,growth inhibition,[5]; at 1.2 µM,4%
same,growth inhibition,[5]; at 3.7 µM,2%
same,growth inhibition,[5]; [16],8%
same,growth inhibition,[5]; at 11.0 µM,5%
same,growth inhibition,[5]; at 33.0 µM,12%
same,growth inhibition,[5]; [17],13%
same,growth inhibition,[5]; at 50.0 µM,32.1%
same,growth inhibition,[5]; at 100.0 µM,23%
same,growth inhibition,[6]; at 1.2 µM,4%
same,growth inhibition,[6]; at 3.7 µM,2%
same,growth inhibition,[6]; at 11.0 µM,8%
same,growth inhibition,[6]; at 33.0 µM,16%
same,growth inhibition,[6]; at 100.0 µM,22%
same,growth inhibition,[7]; [16],-1%
same,growth inhibition,[7]; [17],22%
same,growth inhibition,[7]; at 50.0 µM,79% (active)
same,growth inhibition,[8]; at 1.2 µM,0%
same,growth inhibition,[8]; at 3.7 µM,0%
same,growth inhibition,[8]; at 11.0 µM,-4%
same,growth inhibition,[8]; at 33.0 µM,1%
same,growth inhibition,[8]; at 100.0 µM,17%
same,growth inhibition,[9]; [16],-16%
same,growth inhibition,[9]; [17],28%
same,growth inhibition,[9]; at 50.0 µM,21.6%
same,growth inhibition,[10]; at 1.2 µM,-1%
same,growth inhibition,[10]; at 3.7 µM,-1%
same,growth inhibition,[10]; [16],-25%
same,growth inhibition,[10]; at 11.0 µM,0%
same,growth inhibition,[10]; at 33.0 µM,15%
same,growth inhibition,[10]; [17],69%
same,growth inhibition,[10]; at 50.0 µM,66.2%
same,growth inhibition,[10]; at 100.0 µM,32%
same,growth inhibition,[11]; at 1.2 µM,2%
same,growth inhibition,[11]; at 3.7 µM,3%
same,growth inhibition,[11]; at 11.0 µM,5%
same,growth inhibition,[11]; at 33.0 µM,17%
same,growth inhibition,[11]; at 100.0 µM,46%
same,growth inhibition,[12]; at 1.2 µM,1%
same,growth inhibition,[12]; at 3.7 µM,4%
same,growth inhibition,[12]; at 11.0 µM,6%
same,growth inhibition,[12]; at 33.0 µM,20%
same,growth inhibition,[12]; at 100.0 µM,51%
same,growth inhibition,[13]; at 1.2 µM,5%
same,growth inhibition,[13]; at 3.7 µM,6%
same,growth inhibition,[13]; at 11.0 µM,8%
same,growth inhibition,[13]; at 33.0 µM,40%
same,growth inhibition,[13]; at 100.0 µM,70% (active)
same,growth inhibition,[14]; [16],13%
same,growth inhibition,[14]; [17],42%
same,growth inhibition,[14]; at 50.0 µM,60.5%
same,growth inhibition,[15]; at 1.2 µM,-2%
same,growth inhibition,[15]; at 3.7 µM,-3%
same,growth inhibition,[15]; at 11.0 µM,6%
same,growth inhibition,[15]; at 33.0 µM,32%
same,growth inhibition,[15]; at 100.0 µM,59%
CC(=O)Oc1ccc(N2C(=O)C3c4[nH]c5ccccc5c4C4CCC(C(C)(C)C)CC4C3C2=O)cc1 (stereo unspecified),growth inhibition,[1]; at 1.2 µM,7%
same,growth inhibition,[1]; at 3.7 µM,87% (active)
same,growth inhibition,[1]; at 11.0 µM,96% (active)
same,growth inhibition,[1]; at 33.0 µM,96% (active)
same,growth inhibition,[1]; at 100.0 µM,90% (active)
same,growth inhibition,[2]; at 1.2 µM,15%
same,growth inhibition,[2]; at 3.7 µM,64%
same,growth inhibition,[2]; at 11.0 µM,98% (active)
same,growth inhibition,[2]; at 33.0 µM,95% (active)
same,growth inhibition,[2]; at 100.0 µM,95% (active)
same,growth inhibition,[3]; at 1.2 µM,-23%
same,growth inhibition,[3]; at 3.7 µM,-26%
same,growth inhibition,[3]; at 11.0 µM,-26%
same,growth inhibition,[3]; at 33.0 µM,-6%
same,growth inhibition,[3]; at 100.0 µM,6%
same,growth inhibition,[4]; at 1.2 µM,-14%
same,growth inhibition,[4]; at 3.7 µM,91% (active)
same,growth inhibition,[4]; [16],98% (active)
same,growth inhibition,[4]; at 11.0 µM,96% (active)
same,growth inhibition,[4]; at 33.0 µM,95% (active)
same,growth inhibition,[4]; [17],98% (active)
same,growth inhibition,[4]; at 50.0 µM,98.5% (active)
same,growth inhibition,[4]; at 100.0 µM,92% (active)
same,growth inhibition,[5]; at 1.2 µM,-4%
same,growth inhibition,[5]; at 3.7 µM,71% (active)
same,growth inhibition,[5]; [16],99% (active)
same,growth inhibition,[5]; at 11.0 µM,98% (active)
same,growth inhibition,[5]; at 33.0 µM,98% (active)
same,growth inhibition,[5]; [17],98% (active)
same,growth inhibition,[5]; at 50.0 µM,98.5% (active)
same,growth inhibition,[5]; at 100.0 µM,95% (active)
same,growth inhibition,[6]; at 1.2 µM,-15%
same,growth inhibition,[6]; at 3.7 µM,18%
same,growth inhibition,[6]; at 11.0 µM,97% (active)
same,growth inhibition,[6]; at 33.0 µM,97% (active)
same,growth inhibition,[6]; at 100.0 µM,95% (active)
same,growth inhibition,[7]; [16],98% (active)
same,growth inhibition,[7]; [17],98% (active)
same,growth inhibition,[7]; at 50.0 µM,98.5% (active)
same,growth inhibition,[8]; at 1.2 µM,16%
same,growth inhibition,[8]; at 3.7 µM,92% (active)
same,growth inhibition,[8]; at 11.0 µM,98% (active)
same,growth inhibition,[8]; at 33.0 µM,97% (active)
same,growth inhibition,[8]; at 100.0 µM,97% (active)
same,growth inhibition,[9]; [16],83% (active)
same,growth inhibition,[9]; [17],98% (active)
same,growth inhibition,[9]; at 50.0 µM,98.6% (active)
same,growth inhibition,[10]; at 1.2 µM,-28%
same,growth inhibition,[10]; at 3.7 µM,64%
same,growth inhibition,[10]; [16],98% (active)
same,growth inhibition,[10]; at 11.0 µM,97% (active)
same,growth inhibition,[10]; at 33.0 µM,96% (active)
same,growth inhibition,[10]; [17],98% (active)
same,growth inhibition,[10]; at 50.0 µM,98.5% (active)
same,growth inhibition,[10]; at 100.0 µM,94% (active)
same,growth inhibition,[11]; at 1.2 µM,-4%
same,growth inhibition,[11]; at 3.7 µM,25%
same,growth inhibition,[11]; at 11.0 µM,98% (active)
same,growth inhibition,[11]; at 33.0 µM,98% (active)
same,growth inhibition,[11]; at 100.0 µM,96% (active)
same,growth inhibition,[12]; at 1.2 µM,-15%
same,growth inhibition,[12]; at 3.7 µM,36%
same,growth inhibition,[12]; at 11.0 µM,98% (active)
same,growth inhibition,[12]; at 33.0 µM,97% (active)
same,growth inhibition,[12]; at 100.0 µM,94% (active)
same,growth inhibition,[13]; at 1.2 µM,-7%
same,growth inhibition,[13]; at 3.7 µM,52%
same,growth inhibition,[13]; at 11.0 µM,97% (active)
same,growth inhibition,[13]; at 33.0 µM,97% (active)
same,growth inhibition,[13]; at 100.0 µM,94% (active)
same,growth inhibition,[14]; [16],98% (active)
same,growth inhibition,[14]; [17],98% (active)
same,growth inhibition,[14]; at 50.0 µM,98% (active)
same,growth inhibition,[15]; at 1.2 µM,13%
same,growth inhibition,[15]; at 3.7 µM,82% (active)
same,growth inhibition,[15]; at 11.0 µM,96% (active)
same,growth inhibition,[15]; at 33.0 µM,95% (active)
same,growth inhibition,[15]; at 100.0 µM,93% (active)
